Measurements: PubChem BioAssay
Several values for one entry are separate records, joined by “and”; a condition that tells them apart may be missing. Identical values can stand only once. Records with an inconclusive call do not appear. Activity calls are given as the source filed them. Unless noted, no rule for the calls is given here.

Key:
[1] = tested on: Aerobactin synthetase IucA (Klebsiella pneumoniae); experiment: inhibition of K. pneumoniae IucA enzyme – biochemical, Tocris library, absorbance (AID 1345561); conditions: purified IucA enzyme assay, absorbance (OD) read-out; stronger effect = lower value;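 tested at 8 µM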;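 also: 100% = enzyme without compound and 0% = no enzyme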
[2] = viability loss in pontine glioma line – cell-based, SU-DIPG-XVII, MIPE5.0, CellTiter-Glo, qHTS, dose response (AID 1347060; cut-off not given, nearly all actives have AC50 up to about 26 µM;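 as to AC50: cells exposed to compound for 48 hours before viability readout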); conditions: CellTiter-Glo ATP luminescence
[3] = viability loss in pontine glioma line – cell-based, SU-DIPG-XIII, MIPE4.0, CellTiter-Glo, qHTS, dose response (AID 1347061; cut-off not given, nearly all actives have AC50 up to about 37 µM;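 also: cells exposed to compound for 48 hours before readout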); conditions: CellTiter-Glo ATP luminescence
[4] = viability loss in pontine glioma line – cell-based, SU-DIPG-IV, MIPE4.0, CellTiter-Glo, qHTS, dose response (AID 1347063; cut-off not given, nearly all actives have AC50 up to about 30 µM;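 also: compound exposure lasted 48 hours before the viability readout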); conditions: CellTiter-Glo ATP luminescence
[5] = viability loss in pontine glioma line – cell-based, SU-DIPG-XXV, MIPE5.0, CellTiter-Glo, qHTS, dose response (AID 1347065; cut-off not given, nearly all actives have AC50 up to about 26 µM;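 also: cells exposed to compound for 48 hours before ATP readout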); conditions: CellTiter-Glo ATP luminescence
[6] = growth inhibition of DIPG cells – cell-based, MIPE4.0 library, CellTiter-Glo luminescence, qHTS (AID 1347066; cut-off not given, nearly all actives have AC50 up to about 30 µM;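 also: cells exposed to compound for 48 hours before readout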); conditions: SU-DIPG-VI viability, CellTiter-Glo ATP luminescence
[7] = JHH-DIPG-1 glioma cell viability, MIPE5.0 library, CellTiter-Glo luminescence, qHTS (AID 1347067; cut-off not given, nearly all actives have AC50 up to about 26 µM;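 also: cells exposed to compound for 48 hours before readout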); conditions: JHH-DIPG-1 glioma viability, CellTiter-Glo ATP luminescence
[8] = growth inhibition of DIPG cells – cell-based, MIPE5.0 library, qHTS (AID 1347068; cut-off not given, nearly all actives have IC50 up to about 30 µM;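 as to IC50: cells exposed to compound for 48 hours before viability readout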); conditions: SU-DIPG-XXV viability
[9] = compounds altering HSF1 focus formation in cells – imaging, Selleck Cancer Library (AID 1347162; in the data active = plate-normalised HSF1 focus index below about 0.46); conditions: human cells, HSF1 nuclear foci imaging, at 10 µM; SSMD: measured here: HSF1 foci SSMD mean; cell count: measured here: cell number; plate-normalised HSF1 focus index: stronger effect = lower value
[10] = viability loss in pontine glioma line – cell-based, JHH-DIPG-1, MIPE4.0, CellTiter-Glo, qHTS, dose response (AID 1347062; cut-off not given, nearly all actives have AC50 up to about 27 µM;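 as to AC50: cells exposed to compound for two days before readout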); conditions: JHH-DIPG-1 viability, CellTiter-Glo ATP luminescence
[11] = signal quenchers or enhancers, Cy5 substrate/SSB – biochemical, NIH Clinical Collection, E. coli SSB, artefact control for HCV NS3 helicase inhibitor project (AID 743268); conditions: Cy5-oligo bound E. coli SSB, fluorescence interference
[12] = tested on: Hepatitis C virus NS3 helicase; experiment: blockers of NS3h binding to DNA – biochemical, fluorescence polarization, NIH Clinical Collection, primary screen (AID 743270); conditions: NS3 helicase binding to Cy5-dT15 DNA, stronger effect = higher value, concentration not given here
[13] = molecular target: Single-stranded DNA-binding protein (Escherichia coli (strain K12)) (UniProt P0AGE0); experiment: SSB-ssDNA binding inhibitors – biochemical, fluorescence polarization, NIH Clinical Collection, counter-screen for HCV NS3 helicase inhibitor project (AID 743271; in the data active = inhibition above about 28%); conditions: E. coli SSB-DNA binding, stronger effect = higher value, concentration not given here
[14] = compounds distorting NS3 helicase fluorescence signal – biochemical, NIH Clinical Collection, artefact control for HCV NS3 helicase inhibitor project (AID 743272); conditions: fluorescence interference counterscreen, HCV NS3 helicase assay; stronger effect = lower value;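 also: HCV NS3 helicase with a Cy5 labelled single stranded DNA probe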
F380Y/beta4 = experiment: BK channel mutant inhibitors and activators – cell-based, U2OS BacMam, thallium flux, beta subunits, selectivity assay, profiling panel (AID 1259406;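 active = thallium flux through the channel raised or lowered by more than 3 SD from vehicle-only wells, actives on both sides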;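 also: initial slope of Thallos dye fluorescence rise after thallium is added; log ratio against the mean of 0.3% DMSO vehicle wells on the same plate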); conditions: U2OS BacMam BK variants, at 30 µM
[15] = molecular target: Calcium-activated potassium channel subunit alpha-1 (Homo sapiens) + Leucine-rich repeat-containing protein 26 (Homo sapiens) (UniProt Q12791+Q2I0M4); experiment: as above; conditions: U2OS BacMam BK variants, F380Y/Slo1WT/gamma1, at 30 µM
R275C/beta4 = experiment: as above; conditions: U2OS BacMam BK variants, at 30 µM
[16] = viability loss in pontine glioma line – cell-based, SU-DIPG-XIII, MIPE5.0, CellTiter-Glo, qHTS, dose response (AID 1347064; cut-off not given, nearly all actives have AC50 up to about 23 µM;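 as to AC50: cells exposed to compound for 48 hours before the viability read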); conditions: CellTiter-Glo ATP luminescence
[17] = tested on: Neuropilin-2 / VEGF-C interaction (human); experiment: small molecules blocking Neuropilin-2/VEGF-C interaction – biochemical, microplate binding format, z-score (AID 743281); conditions: microplate NRP2/VEGF-C binding assay; stronger effect = lower value
[18] = growth inhibition, single agents and combos, ICB984, cell-based, cisplatin or BGB combos, synergistic combos for chromothripsis tumors (AID 1671451); conditions: ICB984 medulloblastoma cells, drug combinations, stronger effect = higher value;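 also: cells exposed for 96 hours before readout; 0% = vehicle DMSO and 100% = killing by high DMSO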

Sequence of Calcium-activated potassium channel subunit alpha-1 (Homo sapiens) + Leucine-rich repeat-containing protein 26 (Homo sapiens) (Q2I0M4 whole entry, looked up, one chain of several): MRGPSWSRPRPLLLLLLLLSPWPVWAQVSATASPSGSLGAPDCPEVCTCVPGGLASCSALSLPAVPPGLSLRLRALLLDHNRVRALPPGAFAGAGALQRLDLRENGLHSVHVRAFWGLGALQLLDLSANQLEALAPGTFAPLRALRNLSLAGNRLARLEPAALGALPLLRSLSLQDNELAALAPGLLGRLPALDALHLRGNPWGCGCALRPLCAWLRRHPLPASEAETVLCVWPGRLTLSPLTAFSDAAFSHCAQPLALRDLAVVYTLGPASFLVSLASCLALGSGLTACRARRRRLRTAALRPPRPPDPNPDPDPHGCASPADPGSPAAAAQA

CCC1(C2=NCCN2)Cc2ccccc2O1 (stereo not drawn)
inactive: remaining activity [1] 98.6%

O=C(O)c1nn(Cc2ccc(Cl)cc2Cl)c2ccccc12
6570: cell count [9]
inactive: remaining activity [1] 90.4% | outcome [2] | outcome [3] | outcome [4] | outcome [5] | outcome [6] | outcome [7] | outcome [8] | plate-normalised HSF1 focus index [9] 1.03
0.502: SSMD [9]

CN(C)[C@@H]1C(=O)C(C(N)=O)=C(O)[C@@]2(O)C(=O)C3=C(O)c4c(O)cccc4[C@@](C)(O)[C@H]3C[C@@H]12
inactive: outcome [2] | outcome [3] | outcome [10] | outcome [4] | outcome [5] | outcome [6] | outcome [7] | outcome [8]

CCC1(c2ccc(N)cc2)CCC(=O)NC1=O (stereo not drawn)
inactive: fluorescence ratio [11] 1.03 | inhibition [12] -2.27% | inhibition [13] -2% | fluorescence ratio [14] 1.04 | outcome [2] | outcome [3] | outcome [4] | outcome [5] | outcome [6] | outcome [7] | outcome [8] | plate-normalised HSF1 focus index [9] 1.05 | log fold change Tl+ flux (F380Y/beta4) -0.00944 | log fold change Tl+ flux [15] -0.0199 | log fold change Tl+ flux (R275C/beta4) 0.0132
1.46: SSMD [9]
7280: cell count [9]

CN(C)[C@@H]1C(=O)C(C(N)=O)=C(O)[C@@]2(O)C(=O)C3=C(O)c4c(O)cccc4[C@@](C)(O)[C@H]3[C@H](O)[C@@H]12
inactive: fluorescence ratio [11] 1.03 | inhibition [12] -4.09% | inhibition [13] 4.86% | fluorescence ratio [14] 0.85 | outcome [2] | outcome [3] | outcome [10] | outcome [4] | outcome [16] | outcome [6] | outcome [7] | outcome [8] | log fold change Tl+ flux (F380Y/beta4) -0.0391 | log fold change Tl+ flux [15] 0.0226 | log fold change Tl+ flux (R275C/beta4) 0.0299

Clc1ccc(CO/N=C(\Cn2ccnc2)c2ccc(Cl)cc2Cl)c(Cl)c1
inactive: outcome [17]

CN1C(=O)CCS(=O)(=O)C1c1ccc(Cl)cc1 (stereo not drawn)
inactive: remaining activity [1] 97.1% | outcome [2] | outcome [3] | outcome [10] | outcome [4] | outcome [16] | outcome [6] | outcome [7] | outcome [8]

NCC(O)c1ccc(O)cc1 (stereo not drawn)
inactive: remaining activity [1] 96.2%

CCCC(C)(COC(N)=O)COC(=O)NC(C)C (stereo not drawn)
inactive: fluorescence ratio [11] 1.01 | inhibition [12] -6.82% | inhibition [13] -2% | fluorescence ratio [14] 0.93 | outcome [3] | outcome [6] | log fold change Tl+ flux (F380Y/beta4) 0.0106 | log fold change Tl+ flux [15] 0.00552 | log fold change Tl+ flux (R275C/beta4) 0.0318

O=C(CCCN1CCC2(CC1)C(=O)NCN2c1ccccc1)c1ccc(F)cc1
inactive: remaining activity [1] 101%

O=C(O)CCCc1ccc(N(CCCl)CCCl)cc1
-18.5%: inhibition ([18]; cisplatin combo, at 5 µM)
active: AC50 [2] 934 nM | AC50 [7] 16600 nM
-8.66%: inhibition ([18]; measured here: 5 uM single agent, at 5 µM)
-23.1%: inhibition ([18]; BGB IC40 combo, at 0.005 µM)
inactive: fluorescence ratio [11] 1.06 | inhibition [12] -5% | inhibition [13] -4.29% | fluorescence ratio [14] 1.01 | outcome [3] | outcome [4] | outcome [6] | outcome [8] | inhibition ([18]; at 0.5 µM) -29% | log fold change Tl+ flux (F380Y/beta4) -0.0475 | log fold change Tl+ flux [15] -0.00393 | log fold change Tl+ flux (R275C/beta4) -0.00696
-34.6%: inhibition ([18]; cisplatin combo, at 0.5 µM)
-3.85%: inhibition ([18]; BGB IC20 combo, at 0.005 µM)
-2.9%: inhibition ([18]; BGB IC40 combo, at 0.05 µM) | inhibition ([18]; cisplatin combo, at 0.05 µM)

O=c1[nH]c2ccccc2n1C1CCN(CCCC(c2ccc(F)cc2)c2ccc(F)cc2)CC1
inactive: remaining activity [1] 106%

c1ccc2nc(N3CCNCC3)ccc2c1
inactive: remaining activity [1] 102%

C[C@@H]1C[C@@H]([C@H](O)CC2CC(=O)NC(=O)C2)C(=O)[C@@H](C)C1
inactive: outcome [6]
active: AC50 [2] 934 nM | AC50 [10] 743 nM | AC50 [4] 469 nM | AC50 [5] 372 nM | IC50 [8] 934 nM

C=C(C)[C@H]1Cc2c(ccc3c2O[C@@H]2COc4cc(OC)c(OC)cc4[C@@H]2C3=O)O1
inactive: outcome [3]
active: AC50 [2] 1320 nM | AC50 [16] 8330 nM | AC50 [5] 1180 nM | AC50 [7] 1480 nM

CC(NC(C)(C)C)C(=O)c1cccc(Cl)c1 (stereo not drawn)
inactive: fluorescence ratio [11] 1.04 and 1.06 | inhibition [12] -3.56% and 3.56% | inhibition [13] -3.18% and 3.75% | fluorescence ratio [14] 1 | z-score [17] -0.243 and -0.0135 | outcome [2] | outcome [3] | outcome [10] | outcome [4] | outcome [6] | outcome [7] | outcome [8] | log fold change Tl+ flux (F380Y/beta4) -0.0339 and 0.00749 | log fold change Tl+ flux [15] -0.0374 and -0.0597 | log fold change Tl+ flux (R275C/beta4) -0.00901 and 0.0176

COC(=O)C1=CCCN(C)C1
inactive: outcome [4] | outcome [6]

O=c1[nH]oc2c1CCNC2
inactive: remaining activity [1] 79%

Clc1ccc(COC(Cn2ccnc2)c2ccc(Cl)cc2Cl)cc1 (stereo not drawn)
active: log fold change Tl+ flux (F380Y/beta4) -0.321 | log fold change Tl+ flux (R275C/beta4) 0.279
inactive: fluorescence ratio [11] 1.02 | inhibition [12] 3.18% | inhibition [13] 4.1% | fluorescence ratio [14] 0.94

O=c1[nH]c2ccccc2n1CCCN1CCC(n2c(=O)[nH]c3cc(Cl)ccc32)CC1
inactive: remaining activity [1] 103% | outcome [2] | outcome [3] | outcome [10] | outcome [16] | outcome [6] | outcome [8]
